Values joined by “and” are separate entries in the source; they are usually repeats but may differ in a detail not shown here. Equal entries are not always repeated. Some compounds were tested as several samples or in several runs, with calls that do not always agree. Active and inactive are the calls of the source. The calls were made as follows: active = hit-call score of the fitted dose curve at least 0.9, where 1 is the maximum; inactive = score below 0.9.
Target: Heat shock factor protein 1 (Homo sapiens) (UniProt Q00613)
Sequence (Q00613 whole entry, looked up): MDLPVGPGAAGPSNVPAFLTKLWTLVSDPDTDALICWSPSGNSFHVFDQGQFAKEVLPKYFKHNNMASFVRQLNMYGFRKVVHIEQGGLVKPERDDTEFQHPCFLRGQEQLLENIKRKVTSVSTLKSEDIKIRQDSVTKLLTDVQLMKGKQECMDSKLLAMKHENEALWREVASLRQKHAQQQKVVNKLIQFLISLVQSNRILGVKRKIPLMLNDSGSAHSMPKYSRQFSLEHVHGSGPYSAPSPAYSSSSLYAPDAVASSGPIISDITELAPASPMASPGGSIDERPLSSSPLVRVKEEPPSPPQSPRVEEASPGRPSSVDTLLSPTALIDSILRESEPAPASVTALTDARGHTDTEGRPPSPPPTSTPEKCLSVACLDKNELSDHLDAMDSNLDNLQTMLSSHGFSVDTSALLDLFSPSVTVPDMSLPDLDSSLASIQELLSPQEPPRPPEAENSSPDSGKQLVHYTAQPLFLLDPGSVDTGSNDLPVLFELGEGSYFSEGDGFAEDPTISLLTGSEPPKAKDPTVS
Assay: ATG_HSE_CIS: Attagene CIS-FACTORIAL HepG2 Assay for human Heat Shock Transcription Factor 1 (HSE) (AID 2282953)
Details: HepG2 HSE cis-reporter, Attagene RNA transcription; actives raise or lower the signal
Description: ATG_CIS is a cell-based, multiplexed-readout assay that uses HepG2, a human liver cell line, with measurements taken at 24 hours after chemical dosing in a 24-well plate.ATG_HSE_CIS is one of 52 assay component(s) measured or calculated from the ATG_CIS assay. It is designed to make measurements of mRNA induction, a form of inducible reporter, as detected with fluorescence intensity signals by Reverse transcription polymerase chain reaction (RT-PCR) and Capillary electrophoresis technology.Data from the assay component ATG_HSE_CIS was analyzed into 1 assay endpoint. This assay endpoint, ATG_HSE_CIS, was analyzed with bidirectional fitting relative to DMSO as the negative control and baseline of activity. Using a type of inducible reporter, measures of mRNA for gain or loss-of-signal activity can be used to understand the reporter gene at the transcription factor-level as they relate to the gene HSF1. Furthermore, this assay endpoint can be referred to as a primary readout, because this assay has produced multiple assay endpoints where this one serves a reporter gene function. To generalize the intended target to other relatable targets, this assay endpoint is annotated to the dna binding intended target family, where the subfamily is heat shock protein.
Human liver HepG2 cells are transiently transfected with multiple reporter transcription units (MRTUs) in 6-well plates using FuGene 6 reagent (Roche; 3 ml FuGene/1 mg DNA). The MRTU constructs are regulated by a cis-regulating element (promoter). […] A major difference between the CIS and TRANS system is that in CIS activities of endogenous TFs are measured, whereas the TRANS assay evaluates changes in activities of exogenous, chimeric NR-Gal4 proteins. […] At the end of 24 hour incubation, total RNA was isolated using TriZol reagent (Invitrogen). The isolated RNA is then reverse-transcribed using oligo(dT) primer and Mo-MLV reverse transcriptase (Invitrogen) with DNAse I (Ambion) treatment for 30 min. The one-tenth of the produced cDNA was amplified by PCR using Taq DNA polymerase (Invitrogen) and two reporter sequence-specific primers. The PCR products were fluorescently labeled by primer extension with 6-arboxyfluorescein (6-FAM) 5'-labeled reporter sequence-specific primer (2 min at 95 C, 20 s at 68 C and 10 min at 72 C) and these products were digested with 5U of HpaI (New England Biolabs) for 2h at 37 C. The fragments were purified using Qiaquick PCR columns (Qiagen), analyzed on an ABI 3130xL genetic analyzer (Applied Biosystems) with peak positions identified by using a set of X-rhodamine (ROX)-labeled MapMarker1000 molecular weight standards (BioVentures). The raw capillary electrophoresis data was processed using Attagraph software (Attagene).

Row | Compound | outcome | AC50
1 | Cc1cc(O)ccc1Cl | inactive | 
2 | NS(=O)(=O)C(F)(F)C(F)(F)C(F)(F)C(F)(F)C(F)(F)C(F)(F)C(F)(F)C(F)(F)F |  | 59.8 µM (active) and 115 µM (active) and 28.3 µM (active)
3 | CC(C)(c1ccccc1)c1ccc(O)cc1 | inactive | 54.7 µM (active)
4 | Oc1ccc(Cl)cc1Cl | inactive | 
5 | Sc1ccccc1 | inactive | 160 µM (active)
6 | CO/C=C(/C(=O)OC)c1ccccc1COc1cccc(C(F)(F)F)n1 | inactive | 
7 | CC#Cc1cc(C)nc(Nc2ccccc2)n1 | inactive | 
8 | C=CC(=O)NCNC(=O)C=C | inactive | 
9 | O=NN(c1ccccc1)c1ccccc1 | inactive | 
10 | Clc1ccc(Cl)cc1 | inactive | 179 µM (active)
11 | ClC1=C(Cl)[C@]2(Cl)[C@@H]3[C@@H]4C[C@@H]([C@H]5O[C@@H]45)[C@@H]3[C@@]1(Cl)C2(Cl)Cl | inactive | 
12 | CCOC(=O)C(O)(c1ccc(Cl)cc1)c1ccc(Cl)cc1 | inactive | 
13 | Cc1cccc([N+](=O)[O-])c1 | inactive | 
14 | O=C(N[C@H]1CN2CCC1CC2)c1cc2ccoc2cn1 | inactive | 
15 | Clc1ccc(C(c2ccccc2Cl)C(Cl)(Cl)Cl)cc1 (stereo not given) | inactive | 50.7 µM (active) and 94.6 µM (active)
16 | Cc1ccc(O)c(C)c1 | inactive | 
17 | CCC(=O)O[C@H]1CC[C@H]2[C@@H]3CCC4=CC(=O)CC[C@]4(C)[C@H]3CC[C@]12C |  | 159 µM (active) [middle of 4 runs]

Row | Compound | outcome | AC50
18 | O=C(O)C(F)(F)C(F)(F)C(F)(F)C(F)(F)C(F)(F)C(F)(F)C(F)(F)C(F)(F)C(F)(F)F | inactive | 50.3 µM (active) and 50 µM (active)
19 | Cc1cccc(C)c1N | inactive | 
20 | Nn1cnnc1 | inactive | 
21 | c1cc2ccc3cccc4ccc(c1)c2c34 | inactive | 
22 | C[C@]12CCC(=O)C=C1CC[C@@H]1[C@@H]2CC[C@]2(C)C(=O)CC[C@@H]12 | inactive | 
23 | CC(c1ccc(O)cc1)(c1ccc(O)cc1)c1ccc(O)cc1 | inactive | 
24 | CN(C)CCO | inactive | 
25 | COc1ccc(O)c(C(C)(C)C)c1 | inactive | 
26 | CC(C)(O)C(=O)Nc1ccc([N+](=O)[O-])c(C(F)(F)F)c1 | inactive | 77 µM (active)
27 | CCNc1nc(NC(C)C)nc(SC)n1 | inactive | 
28 | Oc1c(Cl)c(Cl)c(Cl)c(Cl)c1Cl |  | 31.5 µM (active) and 75.4 µM (active) and 142 µM (active)
29 | ClC(Cl)=C(c1ccc(Cl)cc1)c1ccc(Cl)cc1 | inactive | 174 µM (active)
30 | c1ccc(-c2ccccc2)cc1 | inactive | 
31 | CCCN(CCC)N=O | inactive | 
32 | CCOP(=S)(OCC)SCSC(C)(C)C | inactive | 
33 | CCCCCCCCCC[N+](C)(C)CCCCCCCCCC | inactive | 
